This is an account of results in PubChem BioAssay.

A number with no mark means an inactive call.

The assay is described as follows: growth modulation of vineyard yeast isolate – strain RM11-1a, OD600, basal, 24 h, primary screen (AID 1177).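 Also: cultures grown under basal conditions with no added stressor; test concentration not given here.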 The following applies: S. cerevisiae RM11-1a growth, OD600, 24 h; higher = more signal, called active from +8 up or from −8 down.
On to `CCOC(=O)C[C@H]1[C@H](OC(=O)Cc2ccc3c(c2)OCO3)[C@@H](NC(=O)CC(C)C)c2cc(OCCCO)ccc2N1C(=O)Cc1ccc(OC)cc1`, for which the z-score was -1.73.
Take `CCOC(=O)C1=C[C@@H](c2ccccc2)N(S(=O)(=O)c2ccc(C)cc2)[C@H]1c1ccccc1Cl`: the z-score is 2.01.
As to `C[N+](C)(C)CCCC[C@@H]1NC(=O)[C@H]2C[C@@H](C(=O)NCCCCCCN)[C@@H](c3ccc(O)cc3)N2C1=O`, the z-score is 1.18.
Consider `C=C(COC)C(=O)CC[C@@H](OC(=O)c1cccnc1)c1ccc(OCCO)cc1`, for which the z-score was -0.499.
Take `COC(=O)[C@@]1(Cc2ccc(OC)cc2)[C@H]2c3cc(C(=O)N4CCCC4)n(Cc4c(-c5ccccc5)noc4C)c3C[C@H]2CN1C(=O)c1ccccc1`: the z-score was 1.18.
In the case of `COCCCNC(=O)[C@]1(CCS(=O)(=O)c2ccccc2)N=C(c2ccc(OCCCO)cc2)O[C@@H]1c1ccccc1CN=[N+]=[N-]` it was 1.62; in that of `COC(=O)[C@@]1(Cc2ccc(F)cc2)[C@H]2c3cc(C(=O)N(C)C)n(CCc4ccc(O)c(OC)c4)c3C[C@H]2CN1C(=O)c1ccccc1`, 0.898; in that of `COC(=O)[C@@]1(Cc2ccccc2)[C@H]2c3cc(C(=O)N(C)C)n(CCN4CNCC4=O)c3C[C@H]2CN1C(=O)c1ccccc1`, 0.0591.
For `O=C1O[C@H](c2ccccc2)[C@H](c2ccccc2)N2[C@H]1[C@@H](C(=O)Nc1nc3ccccc3s1)[C@]1(C(=O)Nc3ccc(C#CCCO)cc31)[C@H]2c1ccc(O)cc1` the value was 0.604.
For the compound `COC(=O)c1cn(C[C@@H](Cc2ccccc2)NC(=O)N[C@H](CO)CCc2oc(C(C)=O)c(C(=O)OC)c2C(=O)OC)nn1`, the z-score is -0.504.
In the case of `COCCOC(=O)N1C(=O)[C@@]2(c3cc(C#CC4=CCCCC4)ccc31)[C@H](C(=O)N1CCCCCCC1)[C@H]1C(=O)O[C@H](c3ccccc3)[C@H](c3ccccc3)N1[C@@H]2c1ccc(O)cc1` it was 0.396.
For `CCOC(=O)C[C@H]1[C@H](OC(=O)c2ccccc2-c2ccccc2)[C@@H](NC(=O)C2CCCCC2)c2cc(OCCCO)ccc2N1C(=O)Cc1ccc(OC)cc1` the value was -0.508; for `COc1ccc(-c2cc3c(c(CCc4ccccc4)n2)[Si](C(C)C)(C(C)C)OC3)cn1`, 0.817.
On to `COC(=O)[C@@]1(Cc2ccccc2)[C@H]2c3cc(C(=O)N(C)C)n(CCc4ccc(O)c(OC)c4)c3C[C@H]2CN1C(=O)c1ccccc1`, for which the z-score was 0.194.
`COC(=O)Cn1c(C(=O)N(C)C)cc2c1C[C@H]1CN(C(=O)c3ccccc3)[C@@](Cc3ccc(F)cc3)(C(=O)OC)[C@@H]21`: the z-score was 1.34.
For `C=CCNC(=O)[C@H]1[C@@H]2C(=O)O[C@@H](c3ccccc3)[C@@H](c3ccccc3)N2[C@@H](c2ccc(O)cc2)[C@]12C(=O)N(C(=O)OCCOC)c1ccccc12` the value was 0.931.
For the compound `CC(C)N1C(=O)c2ccccc2[C@@H](C(=O)NC2CC2)[C@@H]1c1ccc(CO)cc1`, the z-score is -0.716.
`O=C1N(Cc2ccccc2)Cc2ccccc2[C@@H]2OC(c3ccc(OCCCO)cc3)=N[C@]12CCS(=O)(=O)c1ccccc1`: the z-score was 2.33.
In the case of `CC(C)C(=C=CC[C@H](O)c1ccc(OCCO)cc1)C[C@H](O)c1ccccn1` it was 0.673.
Take `COC(=O)c1nc2oc1CC[C@@H](CO)NC(=O)N(C)Cc1cnnn1C[C@H](Cc1ccccc1)NC2=O`: the z-score is 0.477.
For `CCOC(=O)C[C@H]1[C@H](OC(=O)Cc2ccc3c(c2)OCO3)[C@@H](NC(=O)Cc2ccc(OC)cc2)c2cc(OCCCO)ccc2N1C(=O)c1ccc2ccccc2n1`, the z-score is -2.18.
For `CCCCCCCCCCC(O)C1C=CC2C(=O)N(C)C(=O)C2N1NC(=O)OC(C)(C)C` (stereo not given) the value was 1.05; for `O=C1NC(=O)C2C1C=CC(C(O)c1c(F)cccc1Cl)N2Nc1ccc(Cl)cc1Cl` (stereo not given), -1.12; for `O=C1O[C@H](c2ccccc2)[C@H](c2ccccc2)N2[C@H]1[C@@H](C(=O)Nc1nc3ccccc3s1)[C@]1(C(=O)Nc3ccc(C#CC4(O)CCCCCC4)cc31)[C@H]2c1ccccc1OCCO`, 2.74.
In the case of `CC(C)[Si](C#C[Si](C(C)C)(C(C)C)C(C)C)(O[C@H](C)c1cn([C@H](CO)Cc2ccccc2)nn1)C(C)C` it was -0.504.
